Screen size: about 340,000 compounds; about 3,300 (0.97%) were called active. Roughly 9% stayed inconclusive and do not appear here. Calls follow the shape of the dose curve; as a rule, active = well fitted inhibition curve with a large enough effect; inconclusive = small, poorly fitted or top-dose-only effect, or effect the other way; inactive = flat fitted curve, though single readings scatter. The list shows a part of the results.
Test: qHTS Assay for Modulators of miRNAs and/or Inhibitors of miR-21; also: nearly all actives have a fitted effect of over 55% in size
Conditions: HeLa miR-21-FLuc reporter, luciferase luminescence, 48 h; actives lower the signal
Text: MLSCN Grant: 1 R21 NS059478-01 Assay Provider: Qihong Huang, The Wistar Institute NCGC Assay Overview: MicroRNAs (miRNAs) are endogenously encoded small (~20-25 nucleotides), nonprotein-coding RNAs that are involved in post-transcriptional repression of target messenger RNAs (mRNAs) (Le and Hannon, 2004). Estimated to be involved in the regulation of 30% of all protein-coding mRNAs (Filipowicz et al., 2008), miRNAs play a significant role in many biological processes including cellular differentiation and tissue development (Ghildiyal and Zamore, 2009).
NCGC Assay Protocol Summary: Reagents: HeLa cells stably expressing firefly luciferase (FLuc) under the control of a CMV promoter (upstream) and a miR-21 binding sequence directly downstream of the gene. These cells endogenously express miR-21. Control compounds used were compound C3 (provided by collaborator), N6-phenyladenosine (MP Biomedicals, 0215379625), and DMSO. Assay Summary: 6uL of HeLa miR-21-FLuc cells in assay buffer (DMEM, Invitrogen #21063-029; 10% FBS, HyClone #SH30071.03) were dispensed at 2000cells/well (3.3 x 10^5 cells/mL) into Greiner solid-white TC-treated 1536-well plates using a Multidrop Combi (Thermo Fisher Scientific). Plates were incubated for one hour at 37 degree Celsius, 95% humidity, 5% CO2. These assay plates were then treated with 23nL of compound or DMSO using a Kalypsys pin tool, which allows for delivery of a 24-point titration of each compound to the assay plate, with a final compound concentration ranging from approximately 40uM to 5pM. Assay plates were then incubated for 48 hours. After incubation, plates were allowed to come to RT for one hour prior to delivery of 3uL of 3X luciferase detection reagent. After a 15 minute incubation to allow for cell lysis, luciferase activity was measured using a ViewLux CCD imager (PerkinElmer), with an average exposure time of 2-12 seconds. Keywords: NIH Roadmap, MLPCN, MLSMR, qHTS, miR-21, microRNA, firefly luciferase, FLuc.
Potency is read from the fitted curve at half-maximal effect.

Potency, active:
CCN(CC)c1ccc(/C=C(\C#N)C(N)=O)cc1 14.7 µM
O=[N+]([O-])c1ccccc1/C=C/c1ccc2ccccc2n1 1.31 µM
COc1ccc(-c2cc3ccc(O)cc3oc2=O)cc1OC 18.5 µM
Fc1cc(Br)ccc1COc1ccc(-c2nnco2)cc1 7.36 µM
COc1cc(C)ccc1OCCCOc1ccccc1Cl 6.56 µM
Cc1nnc2n(c1=O)N=C(c1ccc(Cl)cc1)CS2 1.65 µM
Cc1nn(-c2ccccc2)c(Cl)c1/C=N/NC(N)=O 16.5 µM
COc1ccc(C2Nc3ccccc3C(=O)N2c2ccc(C)cc2)cc1Cn1nnc2ccccc21 (centres undefined) 6.56 µM
COc1ccccc1NC(=O)Nc1ccc(N2CCOCC2)cc1 8.26 µM
Cc1cc2sc3nc(=O)n(-c4ccccc4)c(=O)n3c2cc1C 4.14 µM
Cc1nc(NC(C)C)c2cnn(CCc3ccccc3)c2n1 14.7 µM
O=C(Nc1ccc2oc(-c3cccnc3)nc2c1)c1ccco1 11.7 µM
C=CCn1c(C)csc1=Nc1ccc(C(C)=O)cc1 10.4 µM
Cc1cccc2nc(COc3ccc4ccccc4c3Br)cn12 2.07 µM
COc1ccc(NC(=O)c2cc(F)cc(F)c2)cc1Cl 9.27 µM
O=C(O)c1ccc(N/N=C/c2cccc3cccnc23)cc1 0.369 µM
Cc1ccc(/C=N/Nc2ccc(Cl)c(C(=O)O)c2)s1 0.165 µM
CCOc1ccc(N=C(/C(C(=O)C(=O)N2CCOCC2)=C(\O)c2ccccc2)c2ccccc2)cc1 3.69 µM
O=C(NC(=S)Nc1ccc(Br)cn1)c1cccs1 0.521 µM
O=C(COc1ccccc1[N+](=O)[O-])Nc1cccnc1 8.26 µM
COc1cccc(OCc2cc(C(=O)NCc3ccccn3)no2)c1 13.1 µM
CNC(=O)c1c(NC(=O)c2nc3ccccc3s2)sc2c1CCC2 1.31 µM
COc1ccccc1Nc1nc(N)nc(CSC(=S)N2CCCCC2)n1 14.7 µM
CC(=O)c1sc(NC(=O)c2ccc(C)c(C)c2)nc1C 0.585 µM
COc1ccc(-c2noc(-c3ccccc3Cl)n2)cc1OC 1.47 µM
C=C(C)Cn1cnc2c(oc3nc4c(cc32)CCCC4)c1=O 1.17 µM
Cc1cc(NC(=O)CSc2nc3c(cc2C#N)CCCC3)no1 1.47 µM
COc1ccccc1C(=O)N=c1sc2c(C)ccc(OC)c2n1C 3.69 µM
Cc1ccc2nc3c(cc(S(=O)(=O)c4ccccc4)c(=N)n3Cc3ccco3)c(=O)n2c1 5.85 µM
C/C(=N\NC(=O)c1csc(C)c1C)c1ccc(C)s1 13.1 µM
Cc1ccc(/C=N/c2sc3c(c2C#N)CCC3)s1 0.261 µM
CN1CCN(/N=C/c2ccc(Cl)c(Cl)c2)CC1 7.36 µM
COc1cccc(CNc2nc3nc(C)c(Cl)c(C)n3n2)c1 10.4 µM
C(=N\Nc1cc(N2CCCCC2)ncn1)/c1ccco1 2.93 µM
c1ccc(CCSc2nccn2-c2ccccc2)cc1 1.85 µM
COc1ccc(-n2cnc3cc(N)ccc32)cc1 14.7 µM
O=c1[nH]n(Cc2ccccc2)c(=O)c2ccccc12 13.1 µM
Cc1ccc2nc(NC(=S)NC(=O)c3cccs3)sc2c1 0.656 µM
O=C(NC(=S)Nc1nc2ccccc2s1)c1cccs1 0.521 µM
O=S(=O)(c1cc(F)ccc1F)N1CCC2(CC1)OCCO2 5.21 µM
COc1cc(OC)c(C(=O)Nc2ccc3ccccc3c2)cc1OC 2.93 µM
COc1ccc(NC(=O)c2sc3nc[nH]c(=O)c3c2C)cc1 5.85 µM
COc1cc2ccccc2cc1C(=O)NC(=S)Nc1cccc(C(=O)O)c1 14.7 µM
COc1ccc(C(=O)c2cc3cccc(OC)c3o2)cc1 3.29 µM
COc1cccc2cc(C(=O)N3CCc4ccccc4C3)c(=O)oc12 16.5 µM
COc1ccc(NC(=O)c2ccc3nc[nH]c3c2)cc1 7.36 µM
O=C(Nc1ccc2ccccc2c1)c1cc(F)c(F)cc1Cl 0.656 µM
COc1cc(OC)c(C(=O)Nc2ccc(N(C)C)cc2)cc1OC 8.26 µM
COc1ccc(-c2cccc(C(=O)Nc3cccc(C(=O)O)c3)c2)cc1 6.56 µM
COc1cccc(NC(=O)c2cc3cccc(OC)c3o/c2=N\O)c1 0.414 µM
COc1ccc(C(=O)Nc2ccc3cn[nH]c3c2)c(OC)c1 4.65 µM
COc1cccc2cc(C(=O)Nc3ccc(C)cc3)c(=O)oc12 0.736 µM
COc1cccc(NC(=O)c2cc3ccccc3cc2OC)c1 2.33 µM
CCOC(=O)CC(NC(=O)c1cc2cccc(OC)c2oc1=O)c1ccc(OC)cc1 (centres undefined) 16.5 µM
COc1ccc(C(c2c(O)ccc3ccccc23)N2CCOCC2)c(OC)c1 (centres undefined) 11.7 µM
Cc1ccsc1C1NC(=O)c2c(sc3c2CCCC3)N1 (centres undefined) 5.85 µM
CCN(CC)c1ccc(NC(=O)C2CC3CCC2C3)cc1 (centres undefined) 10.4 µM
O=[N+]([O-])c1cc(C(F)(F)F)ccc1NCCOc1ccccc1 7.36 µM
O=[N+]([O-])c1ccccc1NCCOc1ccccc1 7.36 µM
Cc1cccc(C(=O)NC2CCCCCCC2)c1 2.93 µM
O=C(NC1CC1)c1ccc(-c2ccccc2)cc1 3.69 µM
N#Cc1ccc(C(=O)NC2CCCCCCC2)cc1 5.85 µM
O=C(NC1CCCCC1)c1ccc2c(c1)OCCO2 2.93 µM
N#Cc1nc(COc2ccccc2)oc1N1CCCCC1 13.1 µM
N#Cc1nc(-c2ccccc2Cl)oc1N1CCCCC1 16.5 µM
N#Cc1nc(COc2ccccc2F)oc1N1CCCCCC1 16.5 µM
CC(C)(C)OC(=O)N/N=C\C=C\c1ccc2c(c1)OCO2 3.69 µM
O=C1NC(c2ccccc2Cl)=N/C1=C/c1ccco1 10.4 µM
CC(=O)N1N=C(c2ccc(C)cc2)OC1c1ccc(C(C)C)cc1 (centres undefined) 3.29 µM

Source: PubChem BioAssay AID2289 (National Center for Advancing Translational Sciences (NCATS), 2010)
